Screening data from PubChem BioAssay.
TGFb inhibitor = qHTS for Inhibitors of TGF-b | HepG2 CAGA-GFP TGF-b/SMAD3 reporter, GFP fluorescence, 18 h; TGF-beta stimulated, 500 pg/mL final | Potency, µM (series often up to 46.1 µM), without a hit: at the highest dose activity, negative = inhibition, hits mostly inhibitors | 410,000 compounds, 1.2% hits | AID 588855, 2011; also: % is scaled to controls: 0 for no effect and ±100 for the full control effect; nearly all actives have a fitted effect of over 65% in size
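Per well, imaged GFP fluorescence of HEPG2 CAGA-GFP cells gives the signal; cells get compound, then TGF-beta (500 pg/mL final), 18 h at 37 degrees C; %Activity versus -TGF-beta and +DMSO controls.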
HT1080 IDH1KD tx = qHTS for induction of synthetic lethality in tumor cells producing 2HG: qHTS for the HT-1080-IDH1KD cell line; HT-1080 IDH1 knockdown viability, ATP luminescence, 48 h; AID 686971, 2013; Potency, µM (highest dose often 46.1 µM), inactives show at the highest dose activity, negative = toxicity, most hits filed as cytotoxic; 360,000 compounds, 2% hits;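 also: 0% = DMSO wells and -100% = cell-free medium wells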
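After a 2 h attachment period, IDH1KD HT-1080 cells took pin-transferred compound for 48 h at 37 °C; ATP-based luminescence after 10 min room-temperature reagent incubation reported viability.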
ATXN2 expr inh = Primary qHTS for Inhibitors of ATXN expression; HEK-293 ATXN2-luciferase reporter, luminescence, 24 h; Potency, µM (highest dose often 57 µM), for inactives: at the highest dose activity change, negative = inhibition, usual class: inhibitors; 360,000 compounds, 0.72% hits; also: % is scaled to controls: 0 for no effect and ±100 for the full control effect; nearly all actives have a fitted effect of over 55% in size
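qHTS (up to 57 uM final) was run with 24 h compound exposure of reporter cells at 37 °C. Each well was multiplexed: SteadyGlo luminescence measured ATXN2-luciferase expression after a fluorogenic Gly-Phe-AFC viability readout (25 uM final).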
HepG2 viability = qHTS for Inhibitors of TGF-b: Cytotox Counterscreen. 410,000 compounds, 0.76% hits. Potency, µM (doses to about 46.1 µM), for inactives: at the top dose activity change, negative = cytotoxicity, usual class: cytotoxic. HepG2 CAGA-GFP viability, ATP luminescence, 18 h
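CellTiter-Glo luminescence gave cytotoxicity after 18 hours at 37 degrees C. The cells were HepG2 CAGA-GFP in 1% FBS DMEM, stimulated with 500 pg/mL TGF-beta after compound addition. %Activity was normalised to no-cell wells (complete cell-killing) and DMSO (no toxicity), and curves were fitted and classified.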
ATXN viability = Viability Counterscreen for Primary qHTS for Inhibitors of ATXN expression. S2 cells (HEK-293 line with an ATXN2-luciferase reporter) viability, CellTiter-Fluor protease fluorescence, 24 h. 400,000 compounds, 0.49% hits. Potency, µM (doses to about 56.7 µM), hits mostly cytotoxic; also: nearly all actives have a fitted effect of over 40% in size
HT1080-NT tox = qHTS for induction of synthetic lethality in tumor cells producing 2HG: qHTS for the HT-1080-NT fibrosarcoma cell line; Potency, µM (titrated, usually from 46.1 µM), for the others: at the top dose activity, negative = less viability, actives largely listed as cytotoxic; 360,000 compounds, 1.6% hits; AID 686970, 2013; HT-1080-NT fibrosarcoma viability, CellTiter-Glo ATP luminescence, 48 h;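 also: NT is the 2HG producing partner of a matched IDH1 knockdown line; 0% = DMSO-treated cells and -100% = media-only wells without cells; nearly all actives have a fitted effect of over 55% in size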
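Viability by CellTiter-Glo luminescence after 48 h compound exposure at 37C of HT-1080-NT cells (750/well, RPMI, 5% FBS). % activity scaled between DMSO wells and medium-only wells, then curve-fitted and categorized by curve class.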
Starred values were filed as active, the others as inactive; i = inactive; ? = inconclusive; · = not tested or not shown; ! = a repeat was not active; [ ] = dose if it differs, or a comment. Hits are enriched below; roughly 3.9% of the tested compounds scored in any of these assays. Calls follow the shape of the dose curve; as a rule, active = well fitted curve in the direction sought with a large enough effect; inconclusive = small, poorly fitted or top-dose-only effect, or another doubt; inactive = no such curve, though single readings can be large; an effect the other way counts as inactive or inconclusive. Potency is read from the fitted curve at half-maximal effect.

SMILES	TGFb inhibitor	HT1080 IDH1KD tx	ATXN2 expr inh	HepG2 viability	ATXN viability	HT1080-NT tox
C[C@]12Cc3cn[nH]c3C[C@@H]1CC[C@@H]1[C@H]2CC[C@@]2(C)[C@H]1CC[C@]2(C)O	·	·	-11.4%	·	·	·
CC1C(c2ccccc2)N(C)C(c2ccccc2)CC1(O)c1ccccc1 (configuration not stated)	?	?	?	22.4µM*	?	?
CCCN(c1ccc(C(C)C)cc1)S(=O)(=O)c1ccc2c(c1)oc(=O)n2CC(=O)OCC	?	·	-38.3%	-41.4%	?	·
Cc1ccc(Cl)cc1NC(=O)Cn1c(=O)oc2cc(S(=O)(=O)N3CCCCCC3)ccc21	?	·	·	-56.0%	·	·
CC[n+]1c(-c2ccccc2)c2cc(N)ccc2c2ccc(N)cc21	?	16.4µM*	7.08µM*!	-13.5%	?	?
O=C(NCCSc1c(-c2ccc(F)cc2)[nH]c2ccccc12)c1ccc(S(=O)(=O)N2CCOCC2)cc1	?	·	·	-30.5%	·	·
CCOC(C(=O)OCCN(C)C)(c1ccccc1)c1ccccc1	·	·	-21.0%	·	i	·
O=C1CN=C(c2cccs2)c2c(sc3c2CCCC3)N1	-19.4%	10µM*	?	-20.9%	i	11.2µM*
CC(C)(C)c1cc([N+](=O)[O-])cc(C(C)(C)C)c1O	7.94µM*	?	?	-40.2%	?	?
Cc1ccc2c(c1)C(c1ccccc1)=NCC(=O)N2	7.9%	-3.1%	-10.0%	4.1%	i	4.8%
C=C1C(=O)O[C@@H]2C[C@@H](C)[C@@H]3C=CC(=O)[C@@]3(C)[C@@H](OC(C)=O)[C@H]12	0.708µM*	4.61µM*	1.12µM*	2.51µM*	·	6.51µM*
COC(/C(C)=C/C=C/C(C)=C/c1coc(C)n1)C(C)C1CC(O)C2(C)OC2C=CC(C)C2CC(CC(=O)O2)CC2OC2C(=O)O1 (configuration not stated)	?	?	-14.2%	0.7%	?	0.013µM*
COC(=O)C(Cc1ccc(N(CCCl)CCCl)cc1)N=Cc1ccccc1O (configuration not stated)	?	25.9µM*	3.16µM*	-51.5%	11.2µM*	?
On1ccccc1=S	0.282µM*	0.326µM*	0.282µM*	1µM*	0.316µM*	0.0411µM*
O=C(CC1CCCCC1)c1c(O)c2ccccc2oc1=O	-38.3%	?	6.5%	-33.4%	i	7.94µM*
CC1=C(O)C(=O)C=C2C1=CC=C1[C@@]2(C)CC[C@@]2(C)[C@@H]3C[C@](C)(C(=O)O)CC[C@]3(C)CC[C@]12C	·	·	2.43µM*	·	·	·
Cc1cccn2c(=O)c3cc(C(=O)N4CCC5(CC4)OCCO5)n(C)c3nc12	?	13µM*	-8.6%	-21.9%	i	16.4µM*
Cc1ccc2c(c1)C1CN(C)CCC1N2 (configuration not stated)	·	·	-1.0%[25.6 µM]	·	i	·
CC(C)CCn1c(N)c(C(=O)OCC2CCCO2)c2nc3ccccc3nc21 (configuration not stated)	?	20.6µM*	-7.9%	-24.5%	i	?
COc1ccc(NC(=O)c2c(C)nn(Cc3ccccc3Cl)c2Cl)cc1Cl	2.1%	4.2%	-11.8%	-1.8%	?	-1.8%
CCCCn1nnnc1C(c1ccc(OC)cc1)N1CCC2(CC1)C(=O)NCN2c1ccccc1 (configuration not stated)	?	?	-23.8%	-36.2%	?	?
